Results as given in PubChem BioAssay (NCATS).
Values joined by “and” are separate entries in the source; they are usually repeats but may differ in a detail not shown here. Identical values can stand only once. Results filed as inconclusive are left out. A call without a number means that no potency is given here. Unmarked numbers belong to inactive results. Active and inactive are the calls of the source. Calls come from the whole dose curve; as a rule, active = well fitted curve in the direction sought with a large enough effect; inconclusive = small, poorly fitted or top-dose-only effect, or another doubt; inactive = no such curve, though single readings can be large; an effect the other way counts as inactive or inconclusive.

Tests used:
[1] = qHTS Assay for Identifying Gametocytocidal Compounds (AID 743244); note: potency is the fitted concentration of half-maximal effect;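 for max response: actives lower the fluorescent signal which means gametocytes are killed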; details: P. falciparum 3D7 stage III-V gametocytes, alamarBlue, 72 h; max response: active compounds read low
Outline: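 Using 20,000 stage III–V 3D7 gametocytes per well, compounds were incubated 72 h under 37 °C/5% CO2. Viability was then assessed by 24 h alamarBlue reduction, measured fluorometrically at 525/598 nm.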

[2] = P-glycoprotein substrates identified in KB-8-5-11 adenocarcinoma cell line, qHTS therapeutic library screen (AID 1346987); note: series mostly up to about 44 µM; nearly all actives have a fitted effect of over 65% in size
Outline: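 Human cervical adenocarcinoma KB-8-5-11 cells, selected in colchicine to over-express P-gp and assayed without it, were exposed for 72 h to titrated compounds. An ATP-based luminescent viability signal gave AC50.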

Row | SMILES | max response [1] | Potency [2] | Potency [1]
1 | Cn1nnnc1SCC1=C(C(=O)O)N2C(=O)[C@@H](NC(=O)[C@H](OC=O)c3ccccc3)[C@H]2SC1 | 10.2% | inactive | –
2 | O=S(=O)(O)Oc1ccc(C(c2ccc(OS(=O)(=O)O)cc2)c2ccccn2)cc1 | 4.73% | inactive | –
3 | O=c1[nH]cnc2[nH]cc(CN3CCCCC3)c12 | 10.8% | inactive | –
4 | CN[C@@H]1CCc2[nH]c3ccc(C(N)=O)cc3c2C1 | -0.658% | inactive | –
5 | NCCCC[C@H](NC(=O)[C@@H]1CCCN1C(=O)[C@@H]1CSSC[C@H](N)C(=O)N[C@@H](Cc2ccccc2)C(=O)N[C@@H](Cc2ccccc2)C(=O)N[C@@H](CCC(N)=O)C(=O)N[C@@H](CC(N)=O)C(=O)N1)C(=O)NCC(N)=O | -4.07% | inactive | –
6 | COc1ccnc(CS(=O)c2nc3cc(OC(F)F)ccc3[nH]2)c1OC (stereo not drawn) | -13.5% | inactive | –
7 | CC1(S(=O)(=O)O)CC(=O)c2ccccc2C1=O (stereo not drawn) | – | inactive | 6.31 µM (active)
8 | OCC(O)COc1ccc(Cl)cc1 (stereo not drawn) | 3.94% | inactive | –
9 | CCCCOC(=O)C(=O)Nc1cccc(-c2nn[nH]n2)c1 | 31.5% | inactive | –
10 | NCCCC[C@H](NC(=O)[C@@H]1CCCN1C(=O)[C@@H]1CSSC[C@H](N)C(=O)N[C@@H](Cc2ccc(O)cc2)C(=O)N[C@@H](Cc2ccccc2)C(=O)N[C@@H](CCC(N)=O)C(=O)N[C@@H](CC(N)=O)C(=O)N1)C(=O)NCC(N)=O | -14.9% and -14.7% | inactive | –
11 | C[C@H](CSC(=O)c1ccccc1)C(=O)N1C[C@@H](Sc2ccccc2)C[C@H]1C(=O)O | 13.2% | inactive | –
12 | O=P(O)(O)C(O)(Cc1cnc2ccccn12)P(=O)(O)O | -4.82% | inactive | –
13 | CCCCC(=O)O | -7.14% and 15.8% | inactive | –
14 | CC1(C)S[C@@H]2[C@H](NC(=O)C(C(=O)Oc3ccc4c(c3)CCC4)c3ccccc3)C(=O)N2[C@H]1C(=O)O (stereo partly drawn) | 5.21% | inactive | –
15 | O=P(O)(O)OC(Cn1cncn1)(Cn1cncn1)c1ccc(F)cc1F | 1.82% | inactive | –
16 | c1ccc2c(CCC3CCNCC3)c[nH]c2c1 | -9.29% | inactive | –
17 | OC(CN1CCCCC1)c1cc(-c2ccccc2)on1 (stereo not drawn) | -4.26% | inactive | –
18 | CC1(C)S[C@@H]2[C@H](NC(=O)[C@H](N)c3ccccc3)C(=O)N2[C@H]1C(=O)OCOC(=O)[C@@H]1N2C(=O)C[C@H]2S(=O)(=O)C1(C)C | 8.04% | inactive | –
19 | O=C(O)c1cccc(/C=C2/C[C@@H]3[C@@H](/C=C/[C@@H](O)C4CCCCC4)[C@H](O)C[C@@H]3O2)c1 | -5.6% | inactive | –
20 | O=C(OCCO)c1ccccc1O | 18.8% | inactive | –
21 | CCCC(=O)O[C@]1(C(=O)COC(=O)CC)[C@@H](C)C[C@H]2[C@@H]3CCC4=CC(=O)C=C[C@]4(C)[C@@]3(F)[C@@H](O)C[C@@]21C | -15.1% | inactive | –
22 | CS(=O)(=O)NC(=O)CCC/C=C\C[C@H]1C(=O)C[C@@H](O)[C@@H]1/C=C/[C@H](O)COc1ccccc1 | -11.4% | inactive | –
23 | C/C=C(/CC[C@@H](C)[C@H]1CC[C@H]2C3=CC[C@H]4[C@H](C)[C@@H](O)CC[C@]4(C)[C@H]3CC[C@]12C)C(C)C | -5.29% | inactive | –
24 | CCCN(CC)C(CC)C(=O)Nc1c(C)cccc1C (stereo not drawn) | 0.657% | inactive | –
25 | CSCC[C@H](NC(=O)[C@H](Cc1ccc(OS(=O)(=O)O)cc1)NC(=O)[C@@H](N)CC(=O)O)C(=O)NCC(=O)N[C@@H](Cc1c[nH]c2ccccc12)C(=O)N[C@@H](CCSC)C(=O)N[C@@H](CC(=O)O)C(=O)N[C@@H](Cc1ccccc1)C(N)=O | -12.2% and 15% | inactive | –
26 | CCCC(CCC)C(N)=O | -4.93% | inactive | –
27 | CC(=O)OCC(=O)[C@@]1(O)[C@H](C)C[C@H]2[C@@H]3C[C@H](F)C4=CC(=O)C=C[C@]4(C)[C@H]3[C@@H](O)C[C@@]21C | -15.2% | inactive | –
28 | C/C(=C(\CCOC(=O)c1ccccc1)SS/C(CCOC(=O)c1ccccc1)=C(/C)N(C=O)Cc1cnc(C)nc1N)N(C=O)Cc1cnc(C)nc1N | 9.71% | inactive | –
29 | O=P(O)(O)OC(CO)CO | 10.5% | inactive | –
